Columns and labels:
[1] = target: RAC-alpha serine/threonine-protein kinase (Homo sapiens) (UniProt P31749); conditions: at 0.1 µM
[2] = target: RAC-alpha serine/threonine-protein kinase (Homo sapiens) (UniProt P31749); conditions: at 1 µM
[3] = target: RAC-beta serine/threonine-protein kinase (Homo sapiens) (UniProt P31751); conditions: at 0.1 µM
[4] = target: RAC-beta serine/threonine-protein kinase (Homo sapiens) (UniProt P31751); conditions: at 1 µM
[5] = target: RAC-gamma serine/threonine-protein kinase (Homo sapiens) (UniProt Q9Y243); conditions: at 0.1 µM
[6] = target: RAC-gamma serine/threonine-protein kinase (Homo sapiens) (UniProt Q9Y243); conditions: at 1 µM
[7] = target: G protein-coupled receptor kinase 6 (Homo sapiens) (UniProt P43250); conditions: at 0.1 µM
[8] = target: G protein-coupled receptor kinase 6 (Homo sapiens) (UniProt P43250); conditions: at 1 µM
[9] = target: T1, Rhodopsin kinase GRK7 (Homo sapiens) (UniProt Q8WTQ7); conditions: at 0.1 µM
T1 sequence (whole entry): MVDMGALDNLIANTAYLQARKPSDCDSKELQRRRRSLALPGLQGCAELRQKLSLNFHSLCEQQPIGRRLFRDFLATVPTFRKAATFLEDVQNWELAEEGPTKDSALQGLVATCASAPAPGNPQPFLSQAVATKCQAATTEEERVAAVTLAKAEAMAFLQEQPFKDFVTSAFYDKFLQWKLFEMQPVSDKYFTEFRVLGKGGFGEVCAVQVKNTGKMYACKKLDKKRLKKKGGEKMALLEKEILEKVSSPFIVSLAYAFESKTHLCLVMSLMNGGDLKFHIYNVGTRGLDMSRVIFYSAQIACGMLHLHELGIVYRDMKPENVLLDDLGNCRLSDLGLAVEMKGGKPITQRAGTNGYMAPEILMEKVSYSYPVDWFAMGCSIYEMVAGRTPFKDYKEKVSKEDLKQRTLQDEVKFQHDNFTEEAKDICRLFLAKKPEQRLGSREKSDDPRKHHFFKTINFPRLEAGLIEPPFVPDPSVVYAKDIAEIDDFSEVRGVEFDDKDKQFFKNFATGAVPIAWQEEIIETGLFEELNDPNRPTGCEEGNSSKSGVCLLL

[10] = target: T1, Rhodopsin kinase GRK7 (Homo sapiens); conditions: at 1 µM

Chain of G protein-coupled receptor kinase 6 (Homo sapiens) (P43250 whole entry, looked up): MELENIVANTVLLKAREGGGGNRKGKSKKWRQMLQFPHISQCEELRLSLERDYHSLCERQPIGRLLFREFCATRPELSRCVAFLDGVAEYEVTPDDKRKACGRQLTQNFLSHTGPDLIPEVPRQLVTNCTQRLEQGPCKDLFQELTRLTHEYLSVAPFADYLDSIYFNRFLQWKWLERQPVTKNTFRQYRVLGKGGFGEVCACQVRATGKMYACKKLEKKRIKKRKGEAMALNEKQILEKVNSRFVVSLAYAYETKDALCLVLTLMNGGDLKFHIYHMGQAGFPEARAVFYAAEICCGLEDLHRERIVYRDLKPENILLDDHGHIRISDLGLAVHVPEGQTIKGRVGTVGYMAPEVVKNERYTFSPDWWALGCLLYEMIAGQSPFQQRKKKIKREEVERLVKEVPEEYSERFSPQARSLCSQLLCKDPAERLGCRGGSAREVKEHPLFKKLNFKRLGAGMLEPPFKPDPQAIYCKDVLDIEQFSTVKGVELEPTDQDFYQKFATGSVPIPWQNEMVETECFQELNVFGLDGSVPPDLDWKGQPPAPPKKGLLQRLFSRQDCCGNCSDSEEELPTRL
Chain of RAC-beta serine/threonine-protein kinase (Homo sapiens) (P31751 whole entry): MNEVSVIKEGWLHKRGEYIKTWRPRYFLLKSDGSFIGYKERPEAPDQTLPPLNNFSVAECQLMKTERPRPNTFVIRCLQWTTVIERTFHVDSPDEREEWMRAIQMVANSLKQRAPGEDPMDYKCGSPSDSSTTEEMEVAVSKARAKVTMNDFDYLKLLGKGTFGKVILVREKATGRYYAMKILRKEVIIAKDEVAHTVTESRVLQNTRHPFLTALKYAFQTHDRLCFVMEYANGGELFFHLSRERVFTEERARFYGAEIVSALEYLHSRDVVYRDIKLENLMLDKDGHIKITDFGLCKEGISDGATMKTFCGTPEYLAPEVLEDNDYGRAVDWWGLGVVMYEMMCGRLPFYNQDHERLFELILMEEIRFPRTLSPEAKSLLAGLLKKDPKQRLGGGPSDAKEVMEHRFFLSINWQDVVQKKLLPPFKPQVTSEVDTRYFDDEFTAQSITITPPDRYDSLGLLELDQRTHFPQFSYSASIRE
Chain of RAC-alpha serine/threonine-protein kinase (Homo sapiens) (P31749 whole entry): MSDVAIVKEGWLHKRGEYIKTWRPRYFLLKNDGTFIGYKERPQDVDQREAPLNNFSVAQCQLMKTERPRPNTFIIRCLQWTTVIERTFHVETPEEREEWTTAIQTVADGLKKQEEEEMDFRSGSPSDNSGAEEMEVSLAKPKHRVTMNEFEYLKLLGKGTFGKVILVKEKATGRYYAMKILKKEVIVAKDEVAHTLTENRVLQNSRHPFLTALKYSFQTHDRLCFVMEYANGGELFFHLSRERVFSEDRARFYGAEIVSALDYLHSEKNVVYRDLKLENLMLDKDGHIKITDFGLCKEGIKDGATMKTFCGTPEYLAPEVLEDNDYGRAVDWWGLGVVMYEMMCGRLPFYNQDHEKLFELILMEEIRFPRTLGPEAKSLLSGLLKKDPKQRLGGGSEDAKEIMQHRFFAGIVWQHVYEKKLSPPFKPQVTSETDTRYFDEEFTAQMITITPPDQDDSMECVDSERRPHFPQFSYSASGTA
Chain of RAC-gamma serine/threonine-protein kinase (Homo sapiens) (Q9Y243 whole entry): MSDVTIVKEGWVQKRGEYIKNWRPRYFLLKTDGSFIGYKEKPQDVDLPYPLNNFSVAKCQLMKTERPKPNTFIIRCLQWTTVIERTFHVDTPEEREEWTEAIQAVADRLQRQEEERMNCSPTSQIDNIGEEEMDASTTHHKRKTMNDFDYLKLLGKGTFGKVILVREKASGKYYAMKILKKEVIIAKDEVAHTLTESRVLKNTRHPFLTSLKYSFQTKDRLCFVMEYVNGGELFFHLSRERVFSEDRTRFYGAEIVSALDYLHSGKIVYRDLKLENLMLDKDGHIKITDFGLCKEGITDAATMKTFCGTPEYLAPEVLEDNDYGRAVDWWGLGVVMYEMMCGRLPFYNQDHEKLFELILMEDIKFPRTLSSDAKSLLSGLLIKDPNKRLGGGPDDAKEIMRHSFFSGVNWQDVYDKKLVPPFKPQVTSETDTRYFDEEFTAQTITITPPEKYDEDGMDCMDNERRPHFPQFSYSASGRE

Row | SMILES | inhibition [1] [%] | inhibition [2] [%] | inhibition [3] [%] | inhibition [4] [%] | inhibition [5] [%] | inhibition [6] [%] | inhibition [7] [%] | inhibition [8] [%] | inhibition [9] [%] | inhibition [10] [%]
1 | NC(=O)c1cc(-c2ccncc2)cc(-c2ccccc2)c1N | 0.73 | 0.01 | 1.93 | 2.56 | 0.25 | 3.46 | 3.52 | 3.56 | 5.22 | 9.17
2 | O=C(Nc1n[nH]c2nc(-c3ccco3)ccc12)C1CC1 | -0.33 | 0.8 | 0.45 | 0.89 | 0.35 | 0.8 | 1.97 | -2.2 | -1.29 | -7.98
3 | COc1cc(Nc2ncc3c(C)nc(-c4cccc(C(F)(F)F)c4)n3n2)cc(OC)c1OC | 0.55 | 0.77 | 1.62 | 1.52 | 1.12 | 1.21 | 1.33 | 4.77 | 3.66 | 6.59
4 | O=C(NCC1CC1)c1ccc(-c2cccc(C(=O)NC3CC3)c2)cc1 | 0.06 | 0.79 | 1.68 | 1.73 | 1.52 | 1.7 | 1.72 | -2.28 | 0.75 | -7.67
5 | NC(=O)c1ccc(Oc2nccc(-c3c(-c4ccc(F)cc4)ncn3C3CCNCC3)n2)cc1 | 1.54 | 3.25 | 2.45 | 1.86 | 3.04 | 7.31 | 4.21 | 7.44 | -1.91 | 2.41
6 | Fc1ccc(-c2ncn(CCCN3CCOCC3)c2-c2ccncc2)cc1 | 0.28 | -0.27 | 0.74 | 0.26 | -0.68 | 1.2 | -3.25 | -1.04 | -1.98 | 3.1
7 | O=C(Nc1ccc(Oc2ccc3[nH]c(NC(=O)c4ccccc4)nc3c2)cc1)Nc1cc(C(F)(F)F)ccc1F | -0.2 | 1.04 | 1.71 | 1.18 | 1.05 | 1.51 | 2.58 | 4.7 | 0.51 | -2.78
8 | COc1ccc(C2=C(N3CCc4ccccc43)C(=O)NC2=O)cc1 | 0.6 | 0.96 | 2.65 | 1.87 | 1.01 | 2.72 | 8.72 | 8.49 | 27.9 | 20.3
9 | CN1CCN(CCCNc2nc3ccc(Oc4ccc(NC(=O)Nc5cc(C(F)(F)F)ccc5F)cc4)cc3[nH]2)CC1 | -3.71 | -3.59 | -3.19 | -0.85 | -3.05 | -2.98 | 0.32 | -5.54 | 1.12 | -3.95
10 | O=C(Nc1n[nH]c2cc(-c3ccccc3)ccc12)C1CC1 | 0.57 | -0.63 | 1.2 | 1.68 | 0.33 | 2.94 | 2.59 | 3.48 | 3.13 | 3.52
11 | Cc1nnc(-c2ccc(C)c(-c3ccc(C(=O)NCc4ccc(Cl)cc4)cc3)c2)o1 | -1.66 | -2.4 | 0.03 | -2.39 | 0.07 | -0.93 | 5.17 | 5.38 | 4.29 | 9.45
12 | COc1cc(Nc2ncc(-c3ccccc3)o2)cc(OC)c1OC | -1.72 | -1.61 | -2.18 | -1.88 | -1.76 | 1.14 | -1.02 | -0.02 | 3.87 | -9.33
13 | NCc1ccc(-n2c(-c3nonc3N)nc3cnccc32)cc1 | 3.84 | 15.8 | 3.5 | 15.1 | 1.72 | 20.5 | 5.51 | 7.31 | 9.11 | 15.5
14 | Cc1ccc(C(=O)NC(C)C)cc1-c1ccc(C(=O)NCC2CC2)cc1 | -2.54 | -2.49 | -4.74 | -3 | -3.94 | -1.32 | -3.15 | -2.12 | -1.17 | -7.32
15 | C#Cc1cccc(Nc2ncnc3ccc(OCCCCNCCS(C)(=O)=O)cc23)c1 | -2.83 | -3.06 | -0.89 | -2.09 | -1.57 | -0.78 | 7.52 | 6.6 | 4.84 | 8.97
16 | O=C1Nc2ccc(I)cc2C1=Cc1cc(Br)c(O)c(Br)c1 | 1.14 | 0.96 | 1.72 | 1.1 | 1.78 | 0.85 | 4.84 | 17.8 | 12.1 | 15.5
17 | COc1cc2ncn(-c3cc(OCCc4ccccc4)c(C(N)=O)s3)c2cc1OC | 0.55 | 0.01 | 1.52 | 0.89 | 1.12 | -0.88 | -2.45 | -0.33 | 2.29 | 2.5

From ChEMBL document CHEMBL1961873, “Compounds: GSK PKIS; Assays: Nanosyn kinase panel” (2012)
